This passage reports max response, Potency and outcome results from PubChem BioAssay (NCATS).

One assay relates to KB-3-1. Put plainly: Cytotoxic Profiling of Annotated Libraries Using Quantitative High-Throughput Screening (AID 1296008). Note: nearly all actives have a fitted effect of over 60% in size. Particulars: Five cell lines viability, CellTiter-Glo ATP luminescence, 48-72 h; max response: stronger effect = lower value. In outline: (§1)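 Cytotoxicity was measured as CellTiter-Glo ATP luminescence, read after 10 min at room temperature. Compound treatment of the cells lasted 48 or 72 hr at 37 degrees Celsius in a qHTS format.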
(In ATP-based viability assays light output follows the ATP content of the culture.)

In the next assay the test system is NIH3T3. The assay is described as above. As to conditions: Five cell lines viability, CellTiter-Glo ATP luminescence, 48-72 h; max response: stronger effect = lower value. The method in brief: as §1
A further assay deals with MKL-1. The assay can be described thus: qHTS assay to identify novel small-molecules to repurpose for Merkel cell carcinoma treatment (AID 1296009). Note: nearly all actives have a fitted effect of over 60% in size. Particulars: MCC and control cell lines, CellTiter-Glo viability, 72 h; series mostly up to 46 µM. In outline:
(§2)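 72 hr, 37 degree celsius; NPC 8-pt / MIPE 11-pt dose response; compound pinned in DMSO; CellTiter-Glo, 10 min RT, luminescence; normalized to no-cell and DMSO controls.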
On the technique in general: In qHTS, concentration-response curves come from the screen itself.

In another assay the test system is MKL-2. The assay is described as above. Particulars: MCC and control cell lines, CellTiter-Glo viability, 72 h; series mostly up to 46 µM. The method in brief:
as §2

A further assay has as its system UISO. The description is as above. As to conditions: MCC and control cell lines, CellTiter-Glo viability, 72 h; series mostly up to 46 µM. The method in brief: as §2
The next assay has as its system WaGa. Described as above. Particulars: MCC and control cell lines, CellTiter-Glo viability, 72 h; series mostly up to 46 µM. In outline:
as §2

In another assay the test system is C33A. The assay can be described thus: Primary qHTS to identify gynecologic anti-cancer compounds using libraries of approved drugs and bioactive compounds (AID 1345084). Note: nearly all actives have a fitted effect of over 55% in size. As to conditions: Gynecologic cancer cell panel viability, ATPlite luminescence, 48 h; series mostly up to 57.5 µM. The method in brief:
(§3)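 Five-concentration response, 48 h; readout is ATP-driven luciferase luminescence.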

Another assay concerns CASKI. Described as above. As to conditions: Gynecologic cancer cell panel viability, ATPlite luminescence, 48 h; series mostly up to 57.5 µM. The method in brief:
as §3

The next assay relates to HeLa. Described as above. As to conditions: Gynecologic cancer cell panel viability, ATPlite luminescence, 48 h; series mostly up to 57.5 µM. In outline:
as §3

A further assay has as its system OV90. The description is as above. As to conditions: Gynecologic cancer cell panel viability, ATPlite luminescence, 48 h; series mostly up to 57.5 µM. The method in brief: as §3
The test system of a further assay is MCC-13. Put plainly: qHTS assay to identify novel small-molecules to repurpose for Merkel cell carcinoma treatment (AID 1296009). Note: nearly all actives have a fitted effect of over 60% in size. Particulars: MCC and control cell lines, CellTiter-Glo viability, 72 h; series mostly up to 46 µM. In outline: as §2
A further assay deals with MCC-26. Described as above. As to conditions: MCC and control cell lines, CellTiter-Glo viability, 72 h; series mostly up to 46 µM. In outline: as §2
For a further assay, the system named is JEG-3. Put plainly: Primary qHTS to identify gynecologic anti-cancer compounds using libraries of approved drugs and bioactive compounds (AID 1345084). Note: nearly all actives have a fitted effect of over 55% in size. As to conditions: Gynecologic cancer cell panel viability, ATPlite luminescence, 48 h; series mostly up to 57.5 µM. In outline: as §3
The subject of another assay is Es-2. The description is as above. Particulars: Gynecologic cancer cell panel viability, ATPlite luminescence, 48 h; series mostly up to 57.5 µM. In outline:
as §3

Another assay deals with Hek293T. Described as above. Particulars: Gynecologic cancer cell panel viability, ATPlite luminescence, 48 h, control line for the selectivity index; series mostly up to 57.5 µM. The method in brief:
as §3

The next assay has as its system CAOV3. The assay is described as above. As to conditions: Gynecologic cancer cell panel viability, ATPlite luminescence, 48 h; series mostly up to 57.5 µM. The method in brief: as §3

Values joined by “and” are separate entries in the source; they are usually repeats but may differ in a detail not shown here. Equal entries are not always repeated. Results filed as inconclusive are left out. Values without a mark were called inactive. Active and inactive are the calls of the source. Calls come from the whole dose curve; as a rule, active = well fitted curve in the direction sought with a large enough effect; inconclusive = small, poorly fitted or top-dose-only effect, or another doubt; inactive = no such curve, though single readings can be large; an effect the other way counts as inactive or inconclusive.
% is set by controls: 0 for no effect and ±100 for the full control effect; potency is the fitted concentration of half-maximal effect.

On to `COc1cccc2c(NCc3ccccc3)nc(-n3c(N)nc4ccccc43)nc12`, for which the max response in the assay on KB-3-1 was -11.5%. The Potency was 10.5 µM (active) in the assay with NIH3T3; 9.35 µM (active) with MKL-1; 4690 nM (active) with MKL-2; 6.62 µM (active) with UISO; 9.35 µM (active) with WaGa; 28.2 µM (active) with C33A. Further, the Potency with CASKI, in the assay with HeLa and in the assay on OV90 was 25.1 µM (active) in each case.
Take `Cc1[nH]c2ccccc2c1CCNCc1ccc(C=CC(=O)NO)cc1`: the Potency in the assay with KB-3-1 is 148 nM (active); in the assay with NIH3T3 it was 0.743 µM (active); in the assay on MCC-13 it was 0.833 µM (active); in the assay on MCC-26 it was 0.935 µM (active); in the assay on MKL-1, 0.332 µM (active); in the assay with MKL-2, 46.9 nM (active). In addition, the Potency was 0.526 µM (active) in the assay with UISO and 0.059 µM (active) in the assay with WaGa.
Regarding `COc1c(OCCCN2CCOCC2)ccc2c3n(c(=NC(=O)c4cnc(N)nc4)nc12)CCN3`, the Potency with KB-3-1 is 94.4 nM (active); in the assay with NIH3T3 it was 2.88 µM (active) and 59.6 nM (active); in the assay on C33A, 0.316 µM (active); with CASKI, 0.112 µM (active); in the assay with HeLa, 1 µM (active). Further, the Potency entry in the assay on MKL-1 is “inactive”.
Consider `CC[C@H](CO)Nc1nc(NCc2ccccc2)c2ncn(C(C)C)c2n1`, for which the max response in the assay with NIH3T3 is -26.8%. Also, the Potency result with MCC-13, in the assay on MCC-26, with MKL-1, in the assay on MKL-2 and in the assay on WaGa was “inactive” each time.
As for `Nc1nc(Nc2ccc(S(N)(=O)=O)cc2)nn1C(=O)c1c(F)cccc1F`, the Potency with KB-3-1 was 3260 nM (active); in the assay with NIH3T3, 10.5 µM (active) and 11.6 µM (active); in the assay with UISO, 13.2 µM (active); with HeLa, 22.4 µM (active). Also, in the assay on JEG-3, the Potency result is “inactive”.
Regarding `Cc1cn2c(-c3cn[nH]c3)cnc2c(Nc2ccc(C(=O)N3CCNCC3)cc2F)n1`, the Potency entry with MCC-13, with MCC-26, in the assay on MKL-1, in the assay on MKL-2, in the assay on WaGa and in the assay on C33A was “inactive” in each case. The Potency result in the assay with CASKI, in the assay on Es-2, in the assay on Hek293T, in the assay on JEG-3 and in the assay on OV90 was “inactive” each time.
Regarding `NC(=O)c1cccc2cn(-c3ccc([C@@H]4CCCNC4)cc3)nc12`, the max response is -3.07% and -13.7% with KB-3-1; -38.6% and -0.532% in the assay on NIH3T3. In addition, the Potency entry with MCC-13, in the assay on C33A, in the assay on CAOV3, with CASKI, in the assay on HeLa and in the assay with Hek293T was “inactive” in each case. Besides, the Potency entry with JEG-3 and with OV90 was “inactive” in each case. The Potency is 18.7 µM (active) with MKL-1 and 10.5 µM (active) in the assay with WaGa.
For the compound `CNc1nccc(-c2cccnc2Oc2cc(C(=O)Nc3cccc(C(F)(F)F)c3)ccc2C)n1`, in the assay on KB-3-1, the call was inactive. Also, the Potency in the assay on NIH3T3 is 18.4 µM (active). Further, the Potency result in the assay on MKL-1, in the assay with MKL-2, in the assay on UISO, in the assay on WaGa, with C33A and with Hek293T was “inactive” each time. In the assay with JEG-3, the Potency entry is “inactive”.
Take `C[C@@]12O[C@@H](C[C@]1(O)CO)n1c3ccccc3c3c4c(c5c6ccccc6n2c5c31)CNC4=O`: the Potency in the assay with KB-3-1 was 372 nM (active); in the assay with NIH3T3, 1.87 µM (active); with MCC-26, 18.7 µM (active); in the assay on MKL-1 it was 1.48 µM (active); with MKL-2, 52.6 nM (active); with UISO, 1.66 µM (active). Further, the Potency in the assay with WaGa was 0.833 µM (active).
Take `COc1cc2ncn(-c3cc(OCc4ccccc4C(F)(F)F)c(C(N)=O)s3)c2cc1OC`: the Potency in the assay on KB-3-1 was 418 nM (active). In addition, the max response in the assay with NIH3T3 is -29.2%. The Potency entry with MCC-26 and with MKL-2 was “inactive” throughout.
As to `Cc1ccc(C(=O)Nc2ccc(CN3CCN(C)CC3)c(C(F)(F)F)c2)cc1C#Cc1cnc2cccnn12`, the Potency was 25.1 µM (active) with C33A; 14.1 µM (active) in the assay with CASKI; 8.91 µM (active) in the assay on Es-2; 11.2 µM (active) in the assay with HeLa; 15.8 µM (active) with OV90.
With `CN1CCN(c2ccc3nc(-c4c(N)c5c(F)cccc5[nH]c4=O)[nH]c3c2)CC1`, the Potency with KB-3-1 is 16600 nM (active); with NIH3T3, 1.32 µM (active); in the assay on MKL-1 it was 8.33 µM (active).
For `CCCCN1CCC(CNC(=O)c2c3n(c4ccccc24)CCCO3)CC1`, the Potency entry in the assay on MCC-13 and with MCC-26 was “inactive” in each case.
As for `c1cc(-c2cnn3cc(-c4ccc(OCCN5CCCCC5)cc4)cnc23)ccn1`, the Potency in the assay on KB-3-1 is 3720 nM (active); with NIH3T3 it was 0.372 µM (active); with MCC-13 it was 16.6 µM (active); in the assay on MKL-1, 11.8 µM (active); in the assay with UISO, 5.9 µM (active); in the assay with WaGa, 13.2 µM (active).
